From PubChem BioAssay
Active and inactive are the calls of the source.

How the values were obtained:
[1] = system: Human papillomavirus type 1a protein E7 (residues 44-93); assay: HPV1a E7 fragment binders on microarrays, primary screen, biochemical, small-molecule microarray, residues 44-93, 635 nm fluorescence (AID 1108); conditions: small-molecule microarray binding, fluorescence 635 nm; higher = more signal;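 also: E7 fragment applied at 1 µg/mL in TBST for 1 h at 4 C; score combines spot fluorescence with its signal to noise ratio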
[2] = modulators of HCV replicon luciferase signal, primary screen, HCV replication inhibitor project, Huh7 cells, luciferase reporter (AID 1109); conditions: 48 h, higher = more signal;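 also: huh7 hepatoma cells harbouring a luciferase neomycin HCV replicon reporter; luciferase luminescence as measure of HCV replicon replication; test concentration not given here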
[3] = biological target: Left-right determination factor 2 (Homo sapiens) (UniProt O00292); assay: LEFTY2 binders on small-molecule microarrays, primary screen, biochemical, small-molecule microarray, 635 nm fluorescence scan (AID 1110); conditions: LEFTY2 binding, higher = more signal
Chain of Left-right determination factor 2 (Homo sapiens) (O00292 whole entry, looked up): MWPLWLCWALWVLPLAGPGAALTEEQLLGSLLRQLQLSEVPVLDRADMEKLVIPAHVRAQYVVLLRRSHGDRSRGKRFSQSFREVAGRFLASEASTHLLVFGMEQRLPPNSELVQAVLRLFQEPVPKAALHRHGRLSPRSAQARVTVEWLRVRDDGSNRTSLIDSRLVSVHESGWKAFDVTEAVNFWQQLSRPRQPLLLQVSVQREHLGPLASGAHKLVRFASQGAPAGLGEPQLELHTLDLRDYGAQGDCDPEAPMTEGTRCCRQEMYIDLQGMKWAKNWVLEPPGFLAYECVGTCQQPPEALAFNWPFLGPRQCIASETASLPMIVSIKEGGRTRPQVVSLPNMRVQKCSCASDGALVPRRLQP

[4] = biological target: Calmodulin-1 (Homo sapiens) (UniProt P0DP23); assay: CALM1 binders on microarrays, EGTA buffer, profiling panel, biochemical, small-molecule microarray, Cy5-labelled CALM1 (AID 1111); conditions: Cy5-CALM1 binding fluorescence, higher = more signal;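 also: labelled calmodulin applied in Tris saline Tween buffer holding calcium plus EGTA and DTT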
[5] = biological target: Calmodulin-1 (Homo sapiens) (UniProt P0DP23); assay: calcium-bound CALM1 binders on microarrays, profiling panel, artefact control for SMM control-protein annotation, biochemical, small-molecule microarray, Cy5-labelled CALM1, plus calcium (AID 1112); conditions: Cy5-CALM1 binding fluorescence, higher = more signal;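 also: score merges spot fluorescence with signal to noise from triplicate slides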
[6] = small-molecule microarray binders of probe aWnt5a, primary screen, biochemical, biotinylated probe, 635/667 nm fluorescence (AID 1113); conditions: higher = more signal;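 also: score merges 667 nm fluorescence intensity with signal-to-noise per printed feature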
[7] = small-molecule microarray binders of probe aShh, primary screen, biochemical, biotinylated probe, 635/667 nm fluorescence (AID 1114); conditions: higher = more signal;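 also: probe is biotin-labelled aShh protein from a stem cell growth factor screen; measures binding of labelled protein to compounds printed on the slide; score merges feature fluorescence at 667 nm with signal-to-noise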
[8] = small-molecule microarray binders of probe aNog, primary screen, biochemical, biotinylated probe, 635/667 nm fluorescence (AID 1115); conditions: higher = more signal;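 also: probe is biotinylated aNog protein used at 0.15 µg/mL for 1 h at 4 C; z-score combines 667 nm fluorescence of each spot with its signal to noise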
[9] = biological target: Torsin-1A-interacting protein 1 (Homo sapiens) (UniProt Q5JTV8); assay: LAP1 binders from COS7 cell lysate, primary screen, small-molecule microarray, 635/667 nm fluorescence (AID 1116); conditions: COS7-hLAP1 lysate binding, 635 nm fluorescence, higher = more signal
Chain of Torsin-1A-interacting protein 1 (Homo sapiens) (Q5JTV8 whole entry, looked up): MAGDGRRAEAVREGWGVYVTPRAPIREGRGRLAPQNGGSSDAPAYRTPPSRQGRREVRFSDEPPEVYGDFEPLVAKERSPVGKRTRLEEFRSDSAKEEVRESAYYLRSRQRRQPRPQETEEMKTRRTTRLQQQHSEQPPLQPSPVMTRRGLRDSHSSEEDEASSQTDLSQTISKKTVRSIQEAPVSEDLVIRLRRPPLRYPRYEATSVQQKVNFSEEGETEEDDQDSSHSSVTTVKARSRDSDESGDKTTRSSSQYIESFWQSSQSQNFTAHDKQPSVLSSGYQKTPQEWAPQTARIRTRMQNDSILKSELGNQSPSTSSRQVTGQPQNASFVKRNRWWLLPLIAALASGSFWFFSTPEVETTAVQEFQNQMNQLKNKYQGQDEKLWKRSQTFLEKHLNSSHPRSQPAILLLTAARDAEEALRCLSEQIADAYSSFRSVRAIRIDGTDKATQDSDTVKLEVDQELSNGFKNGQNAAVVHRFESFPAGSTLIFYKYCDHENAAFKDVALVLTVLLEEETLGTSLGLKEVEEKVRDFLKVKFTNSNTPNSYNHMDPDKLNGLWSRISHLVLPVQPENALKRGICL

[10] = biological target: Alpha-bungarotoxin (Bungarus multicinctus) (UniProt P60615); assay: alpha-bungarotoxin binders on microarray, profiling panel, artefact control for SMM control protein annotation, biochemical, small-molecule microarray, Alexa647 label, 635/667 nm fluorescence (AID 1117); conditions: alpha-BTX-A647 binding fluorescence, higher = more signal
Chain of Alpha-bungarotoxin (Bungarus multicinctus) (P60615 whole entry, looked up): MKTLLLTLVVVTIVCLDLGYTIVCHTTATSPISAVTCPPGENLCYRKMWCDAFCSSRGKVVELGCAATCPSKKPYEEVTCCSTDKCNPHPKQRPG

Albumin (Bos taurus) = Albumin (Bos taurus) (UniProt P02769); assay: bovine serum albumin binders on microarray, profiling panel, artefact control for SMM control protein annotation, biochemical, small-molecule microarray, Alexa647 label, 635/667 nm fluorescence (AID 1118); conditions: BSA-A647 binding, fluorescence 635 nm, higher = more signal;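 also: score merges 667 nm emission intensity and signal-to-noise per printed compound spot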
Chain of Albumin (Bos taurus) (P02769 whole entry, looked up): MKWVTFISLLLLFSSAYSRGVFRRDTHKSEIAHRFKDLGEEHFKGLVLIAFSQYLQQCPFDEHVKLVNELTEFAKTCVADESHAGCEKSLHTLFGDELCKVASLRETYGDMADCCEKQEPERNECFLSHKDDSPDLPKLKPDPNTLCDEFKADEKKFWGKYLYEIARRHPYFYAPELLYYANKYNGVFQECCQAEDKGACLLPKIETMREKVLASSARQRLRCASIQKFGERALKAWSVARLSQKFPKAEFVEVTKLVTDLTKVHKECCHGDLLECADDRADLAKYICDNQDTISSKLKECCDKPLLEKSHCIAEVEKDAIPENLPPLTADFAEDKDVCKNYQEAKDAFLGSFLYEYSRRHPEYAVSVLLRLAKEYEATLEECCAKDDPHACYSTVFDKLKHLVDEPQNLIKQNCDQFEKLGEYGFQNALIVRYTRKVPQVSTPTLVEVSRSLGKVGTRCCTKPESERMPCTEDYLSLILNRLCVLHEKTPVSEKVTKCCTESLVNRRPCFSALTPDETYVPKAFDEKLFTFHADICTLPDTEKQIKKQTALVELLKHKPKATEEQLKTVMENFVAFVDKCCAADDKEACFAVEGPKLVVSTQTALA

[11] = small-molecule microarray binders of probe aXIP, primary screen, biochemical, NeuroSMM set, 635/667 nm fluorescence (AID 1119); conditions: higher = more signal, called active from +8 up or from −8 down;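 also: probe is the protein aXip251-270 applied at 1 µg/mL to compound-printed slides; binding of probe to printed compounds measured as 667 nm fluorescence plus signal to noise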
[12] = small-molecule binders of probe aNOTCH3, primary screen, biochemical, small-molecule microarray, 635/667 nm fluorescence (AID 1120); conditions: higher = more signal;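 also: probe is a biotin-tagged antibody raised against NOTCH3 rather than NOTCH3 protein; score merges spot fluorescence near 667 nm with spot signal to noise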
[13] = small-molecule binders of probe aNOTCH2, primary screen, biochemical, small-molecule microarray, 635/667 nm fluorescence (AID 1121); conditions: higher = more signal;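 also: score merges feature fluorescence read at 667 nm with its signal to noise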
[14] = biological target: Carbonic anhydrase 2 (Homo sapiens) (UniProt P00918); assay: CAII small-molecule binders, profiling panel, biochemical, small-molecule microarray, Alexa647-labelled CAII (AID 1122); conditions: CAII-A647 binding fluorescence, higher = more signal
[15] = COS7 lysate on small-molecule microarray, probe aHis, 635 nm (AID 1123); conditions: COS7 cell lysate, fluorescence, higher = more signal;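 also: z-score combines 667nm fluorescence intensity with signal-to-noise per printed compound spot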
[16] = compound binding in COS7 lysate, probe aLAP1, primary screen, cell lysate, small-molecule microarray (AID 1124); conditions: probe aLAP1, fluorescence, higher = more signal;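 also: lysate comes from COS7 cells expressing LAP1 and is applied at 0.3 µg/mL; score merges spot fluorescence near 667 nm with signal-to-noise over triplicate slides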
Sam68 (KHDRBS1) = assay: Sam68 small-molecule binders, primary screen, biochemical, small-molecule microarray, 635 nm fluorescence (AID 1125); conditions: small-molecule microarray binding, higher = more signal;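 also: score merges 667 nm channel intensity with signal to noise over triplicate slides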
[17] = system: Chordin-like protein 2 (CHRDL2); assay: CHRDL2 small-molecule binders, primary screen, biochemical, small-molecule microarray, 635 nm fluorescence (AID 1126); conditions: small-molecule microarray binding, fluorescence 635 nm; higher = more signal;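 also: printed compound slides probed with Chrdl2 protein at 4 µg/mL for 1 h at 4 C; score merges 667 nm emission intensity with signal to noise over three replicate slides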
[18] = biological target: Concanavalin-A (Canavalia ensiformis) (UniProt P02866); assay: ConA small-molecule binders, primary screen, artefact control for SMM control protein annotation, biochemical, small-molecule microarray, Alexa647 label, 635 nm (AID 1127); conditions: ConA-A647 binding fluorescence, higher = more signal;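 also: z combines 667 nm emission intensity with signal-to-noise across three replicate slides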
Chain of Concanavalin-A (Canavalia ensiformis) (P02866 whole entry, looked up): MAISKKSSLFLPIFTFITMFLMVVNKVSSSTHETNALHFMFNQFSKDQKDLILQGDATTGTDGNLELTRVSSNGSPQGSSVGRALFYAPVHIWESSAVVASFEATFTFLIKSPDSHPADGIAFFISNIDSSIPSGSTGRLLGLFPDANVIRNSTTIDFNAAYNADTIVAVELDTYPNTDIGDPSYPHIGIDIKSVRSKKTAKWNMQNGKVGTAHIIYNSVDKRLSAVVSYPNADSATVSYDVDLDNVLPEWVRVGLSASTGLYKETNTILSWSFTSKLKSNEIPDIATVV

Row | Structure (SMILES) | composite z-score [1] | z-score [2] | composite z-score [3] | composite z-score [4] | composite z-score [5] | composite z-score [6] | composite z-score [7] | composite z-score [8] | composite z-score [9] | composite z-score [10] | composite z-score (Albumin (Bos taurus)) | composite Z-score [11] | composite z-score [12] | composite z-score [13] | composite z-score [14] | composite z-score [15] | composite z-score [16] | composite z-score (Sam68 (KHDRBS1)) | composite z-score [17] | composite z-score [18]
1 | CCCC[C@@H]1C[C@H]1[C@@H](NC(=O)c1ccco1)c1ccccc1 | -1.35 | -2.26 | -2.75 | -0.352 | 0.479 | -0.258 | 0.108 | -0.218 | -1.63 | -0.703 | 0.277 | -0.264 (inactive) | -0.25 | -0.193 | -0.504 | -0.185 | -0.697 | -0.555 | -1.41 | -0.945
2 | O=C1NC(=O)C2C1C=CC(C(O)c1cccs1)N2Nc1ccccn1 (stereo not given) | 0.348 | 0.755 | 0.451 | 0.0761 | -0.576 | -0.096 | -0.214 | 0.0516 | 1.32 | 1.19 | 0.426 | 0.32 (inactive) | 0.118 | -0.0826 | 0.803 | 1.21 | 0.0919 | 0.248 | 0.129 | 0.766
3 | [N-]=[N+]=NCc1ccccc1C[C@@]1(C(=O)NCc2ccccc2)N=C(c2ccc(OCCCO)cc2)O[C@@H]1c1ccccc1CN=[N+]=[N-] | -0.0428 | -2.52 | -0.372 | 1.51 | 0.924 | 0.178 | 0.274 | 1.88 | 2.59 | 1.49 | 0.684 | 0.936 (inactive) | 0.328 | 0.273 | 0.669 | 2.21 | 0.745 | 1.3 | -0.106 | 1
4 | COc1ccccc1CN1C(=O)c2ccccc2[C@](Cc2ccccc2I)(C(=O)NCc2ccccc2)[C@@H]1c1ccc(CO)cc1 | 0.0977 | -0.641 | -0.703 | 0.0656 | 0.556 | 0.037 | -0.264 | -0.268 | -0.0999 | 1.05 | 0.717 | 0.265 (inactive) | -0.0682 | -0.0211 | 0.345 | 1.77 | 0.729 | 0.505 | -0.748 | -0.0126
5 | CC1(C)C(=O)C(c2ccccc2)=C2CN3C(=O)N(CCc4ccccc4)C(=O)C3(Cc3ccccc3)C=C21 (stereo not given) | 1.03 | -1.58 | -0.0283 | 1.03 | 0.9 | 0.0633 | 0.375 | 0.578 | -0.0882 | 1.68 | 0.775 | 0.274 (inactive) | 0.351 | 0.121 | 0.644 | 1.16 | -0.0857 | 0.516 | -0.888 | 0.444
6 | COCCn1c(C(=O)N2CCCC2)cc2c1C[C@H]1CN(C(=O)c3ccccc3)[C@@](Cc3ccc(OC)cc3)(C(=O)OC)[C@@H]21 | 0.279 | -1.62 | -0.464 | 2.67 | 1.33 | 0.0365 | 0.21 | -0.401 | 3.21 | 0.626 | 1.11 | 0.433 (inactive) | 0.512 | 0.384 | 0.868 | 2.11 | 1.11 | 0.424 | -0.975 | 1.05
